From PubChem BioAssay (NCATS) come the findings set out here.

Test [1] can be described thus: qHTS drug screen for cell cycle checkpoint inhibitors in PARPi-resistant BRCA-mutant ovarian cancer cell lines. (AID 1963452; calls by dose curve; further: potency means the concentration at half of the fitted maximal effect). Particulars: PEO1/OlaR viability, CellTiter-Glo luminescence, 96 h; for Z-AUC: stronger effect = lower value. Put shortly: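 PEO1, PEO4 and PEO1/OlaR ovarian cancer cells, 600 per well, exposed 96 h at 37C to a dilution series. Viability read by CellTiter-Glo luminescence, normalized to DMSO and empty wells; activity summarized as Z-AUC.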

Test [2] can be described thus: qHTS profiling for inhibitors of Plasmodium falciparum proliferation (AID 504749). Further: nearly all actives have a fitted effect of over 60% in size. Further: potency means the concentration at half of the fitted maximal effect.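 On activity, negative = inhibition: 0% = DMSO vehicle and full inhibition = artemisinin control.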 Particulars: P. falciparum in erythrocytes, SYBR Green DNA, 72 h. The method in brief:
(§1)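 Fluorescence of SYBR Green-bound parasite DNA, read at 485/535 nm, served as the growth measure. Infected erythrocytes were cultured with compound 72 h; artemisinin (0.29 uM) and DMSO wells defined the normalization range.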

Test [3] relates to 3D7. Described as above. Particulars: P. falciparum in erythrocytes, SYBR Green DNA, 72 h; series mostly up to 28.7 µM. Put shortly: as §1
Test [4] concerns 7G8. The description is as above. Conditions: P. falciparum in erythrocytes, SYBR Green DNA, 72 h; series mostly up to 28.7 µM. The method in brief:
as §1

Test [5] has as its system AA1029. Described as above. Conditions: P. falciparum in erythrocytes, SYBR Green DNA, 72 h; series mostly up to 28.7 µM. The method in brief:
as §1

The test system of test [6] is AS120. The description is as above. Particulars: P. falciparum in erythrocytes, SYBR Green DNA, 72 h; series mostly up to 28.7 µM. Put shortly: as §1
In test [7] the test system is ATS189. Described as above. Conditions: P. falciparum in erythrocytes, SYBR Green DNA, 72 h; series mostly up to 28.7 µM. The method in brief:
as §1

For test [8], the system named is ATS95. The description is as above. Particulars: P. falciparum in erythrocytes, SYBR Green DNA, 72 h; series mostly up to 28.7 µM. Put shortly: as §1
The subject of test [9] is C2A. The description is as above. Conditions: P. falciparum in erythrocytes, SYBR Green DNA, 72 h; series mostly up to 28.7 µM. The method in brief:
as §1

Test [10] concerns the target Cytochrome P450 3A4 (Homo sapiens) (UniProt P08684). The test is described as follows: qHTS for inhibitors of CYP3A4 against the NCATS DSHEA and TCM libraries (AID 1919971).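 Further: on the % scale 0 is the no-effect control and ±100 the full control effect; inhibition lowers luminescence from luciferin made by CYP3A4.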 Conditions: recombinant CYP3A4 enzyme activity, luminescence qHTS; series mostly up to 34.1 µM. Put shortly:
(§2)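 Substances were tested against enzyme with a pro-luciferin substrate; minus-enzyme wells served as background. After NADPH-initiated oxidation (30-45 min, RT), light was generated with P450-Glo reagent.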

Test [11] has as its target Cytochrome P450 2D6 (Homo sapiens) (UniProt P10635). Put plainly: qHTS for inhibitors of CYP2D6 against the NCATS DSHEA and TCM libraries (AID 1919972). Further: on the % scale 0 is the no-effect control and ±100 the full control effect. Particulars: CYP2D6 enzymatic inhibition, luminescence qHTS; series mostly up to 34.1 µM. The method in brief: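 qHTS, concentration–response format with most substances from 19.5 nM. CYP2D6 + pro-luciferin substrate, 15 min with compound, then 1x NADPH regen, 30–45 min RT dark. Glo detection 30 min, luminescence. Quinidine control.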

In test [12] the target is Cytochrome P450 2C9 (Homo sapiens) (UniProt P11712). Put plainly: qHTS for inhibitors of CYP2C9 against the NCATS DSHEA and TCM libraries (AID 1919973).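 Further: luminogenic pro-luciferin CYP2C9 substrate turned into luciferin with NADPH regeneration; on the % scale 0 is the no-effect control and ±100 the full control effect.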 Conditions: recombinant CYP2C9 enzyme activity, luminescence; series mostly up to 34.1 µM. Put shortly:
as §2

Test [13] addresses Cytochrome P450 2C19 (Homo sapiens) (UniProt P33261). The test is described as follows: qHTS for inhibitors of CYP2C19 against the NCATS DSHEA and TCM libraries (AID 1919974).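 Further: luminescence from luciferin released by CYP2C19 oxidation of a pro-luciferin substrate; on the % scale 0 is the no-effect control and ±100 the full control effect.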 Particulars: CYP2C19 enzyme inhibition, luminescence qHTS; series mostly up to 34.1 µM. Put shortly: as §2
Test [14] in a line: KB-3-1 P-gp reporter qHTS against the NCATS DSHEA and TCM libraries (AID 1919975). Further: 0% is about no effect. Conditions: KB-3-1 parental cells, CellTiter-Glo luminescence viability, 72 h; series mostly up to 26.1 µM. Put shortly:
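Cell viability by CellTiter-Glo luminescence following ~72 h compound exposure (concentration-response). Uses parental, non-P-gp-overexpressing KB-3-1 line, 500 cells/well in DMEM/10% FBS, attached ~4 h before dosing.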

The target of test [15] is Cytochrome P450 1A2 (Homo sapiens) (UniProt P05177). Put plainly: qHTS for inhibitors of CYPIA2 against the NCATS DSHEA and TCM libraries (AID 1919976). Further: on the % scale 0 is the no-effect control and ±100 the full control effect. Particulars: recombinant CYP1A2 enzyme activity, luminescence; series mostly up to 37 µM. Put shortly:
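Luminescence read-out: pro-luciferin converted to D-luciferin by CYP1A2, detected with P450-Glo reagent after 30 min RT. Enzyme plus substrate got compounds for 15 min RT; NADPH regeneration solution (final 1x) started a 30-45 min reaction, light-protected.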

Test [16] is described as follows: qHTS Counterscreen for compound interference against the NCATS DSHEA and TCM libraries (AID 1919978).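 Further: compounds preincubated with 1 µM D-luciferin or buffer before detection reagent; % of control where 0% means no effect.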 Particulars: firefly luciferase detection reagent interference, luminescence. The method in brief: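 With 1 uM D-luciferin or phosphate buffer only, compounds at final 19.5 nM–39.8 uM were incubated for 15 min at room temperature. Luciferase detection reagent was then added, and luminescence was measured after a further 30 min at room temperature.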

A short description of test [17]: Dual reporter qHTS for agonist of Pregnane X Receptor (hPXR) against the NCATS DSHEA and TCM libraries: Fluorescence readout (AID 1920058). Further: 0% is about no effect. Particulars: PXR dual reporter cells; series mostly up to 40 µM. The method in brief:
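Fluorescence read-out for cell viability: CellTiter-Fluor, 1 h at 37 °C, Ex/Em 405/540 nm. This followed ~24 h treatment of hPXR-Luc HepG2 cells with substances in agonist mode.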

Test [18] deals with Nuclear receptor subfamily 1 group I member 2 (Homo sapiens) (UniProt O75469). Put plainly: Dual reporter qHTS for agonist of Pregnane X Receptor (hPXR) against the NCATS DSHEA and TCM libraries: Luminescence readout (AID 1920059). Further: 0% is about no effect. Particulars: hPXR dual reporter cells, luciferase luminescence agonist; series mostly up to 40 µM. Put shortly: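 hPXR-LucHepG2 cells in phenol red-free DMEM with 5% charcoal-stripped FBS, 2000 cells/well, attached 5 h, then exposed 24 h at 37C to compounds; rifampicin as positive agonist control (2.8 nM–92 uM). Luciferase luminescence read.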
Sequence of Nuclear receptor subfamily 1 group I member 2 (Homo sapiens) (O75469 whole entry, looked up): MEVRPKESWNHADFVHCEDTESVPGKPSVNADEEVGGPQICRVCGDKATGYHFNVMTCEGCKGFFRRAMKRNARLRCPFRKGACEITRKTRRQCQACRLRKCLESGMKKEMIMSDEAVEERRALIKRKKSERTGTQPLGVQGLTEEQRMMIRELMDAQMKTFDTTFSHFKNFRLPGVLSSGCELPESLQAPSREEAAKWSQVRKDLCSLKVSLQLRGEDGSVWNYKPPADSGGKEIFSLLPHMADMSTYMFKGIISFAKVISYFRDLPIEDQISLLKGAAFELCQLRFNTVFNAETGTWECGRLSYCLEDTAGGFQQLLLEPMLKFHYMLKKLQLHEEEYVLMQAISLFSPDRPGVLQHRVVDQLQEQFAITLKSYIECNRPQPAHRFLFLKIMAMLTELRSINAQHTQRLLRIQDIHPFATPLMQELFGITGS

The target is the same in test [19]. The test is described as follows: Dual reporter qHTS for antagonist of Pregnane X Receptor (hPXR) against the NCATS DSHEA and TCM libraries: Luminescence Readout (AID 1920060).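 Further: HepG2 cells carrying hPXR luciferase reporter stimulated with rifampicin at 2 µM; 0% is about no effect.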 Particulars: hPXR dual reporter cells, luciferase luminescence, antagonist mode; series mostly up to 40 µM. Put shortly:
(§3)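 hPXR-Luc HepG2 cells exposed 24 h at 37 C to compounds with 2 uM rifampicin in antagonist mode; luciferase luminescence measured by ONE-Glo, with CellTiter-Fluor viability read beforehand.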

A short description of test [20]: Dual reporter qHTS for antagonist of Pregnane X Receptor (hPXR) against the NCATS DSHEA and TCM libraries: Fluorescence Readout (AID 1920061). Further: 0% is about no effect. Particulars: PXR dual reporter cells, antagonist mode; series mostly up to 40 µM. Put shortly:
as §3

Where [21] appears, read: measured here: PEO1 parental Z-AUC.
Where [22] appears, read: at 28.7 µM (top of the series), parasite line A.
Where [23] appears, read: at 28.7 µM (top of the series), parasite line B.

Records with an inconclusive call do not appear. Activity calls are given as the source filed them. Unless noted, the call rests on the fitted dose curve; in most records, active means well fitted curve in the direction sought with a large enough effect; inconclusive means small, poorly fitted or top-dose-only effect, or another doubt; inactive means no such curve, though single readings can be large; an effect the other way counts as inactive or inconclusive.

Sequence of Cytochrome P450 1A2 (Homo sapiens) (P05177 whole entry, looked up): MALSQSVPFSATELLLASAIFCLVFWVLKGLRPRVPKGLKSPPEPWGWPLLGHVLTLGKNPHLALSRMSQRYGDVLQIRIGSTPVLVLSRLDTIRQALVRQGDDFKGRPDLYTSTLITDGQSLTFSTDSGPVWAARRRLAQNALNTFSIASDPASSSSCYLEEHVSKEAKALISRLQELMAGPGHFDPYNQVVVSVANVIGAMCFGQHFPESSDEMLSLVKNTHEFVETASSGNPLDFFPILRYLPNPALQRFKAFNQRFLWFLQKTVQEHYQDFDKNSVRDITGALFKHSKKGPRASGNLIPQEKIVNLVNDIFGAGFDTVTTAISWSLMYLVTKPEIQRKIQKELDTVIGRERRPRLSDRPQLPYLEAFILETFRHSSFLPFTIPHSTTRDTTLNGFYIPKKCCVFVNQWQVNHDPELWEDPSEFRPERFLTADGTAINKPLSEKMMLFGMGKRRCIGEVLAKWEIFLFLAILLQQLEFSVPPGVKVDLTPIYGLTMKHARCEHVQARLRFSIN
Sequence of Cytochrome P450 3A4 (Homo sapiens) (P08684 whole entry, looked up): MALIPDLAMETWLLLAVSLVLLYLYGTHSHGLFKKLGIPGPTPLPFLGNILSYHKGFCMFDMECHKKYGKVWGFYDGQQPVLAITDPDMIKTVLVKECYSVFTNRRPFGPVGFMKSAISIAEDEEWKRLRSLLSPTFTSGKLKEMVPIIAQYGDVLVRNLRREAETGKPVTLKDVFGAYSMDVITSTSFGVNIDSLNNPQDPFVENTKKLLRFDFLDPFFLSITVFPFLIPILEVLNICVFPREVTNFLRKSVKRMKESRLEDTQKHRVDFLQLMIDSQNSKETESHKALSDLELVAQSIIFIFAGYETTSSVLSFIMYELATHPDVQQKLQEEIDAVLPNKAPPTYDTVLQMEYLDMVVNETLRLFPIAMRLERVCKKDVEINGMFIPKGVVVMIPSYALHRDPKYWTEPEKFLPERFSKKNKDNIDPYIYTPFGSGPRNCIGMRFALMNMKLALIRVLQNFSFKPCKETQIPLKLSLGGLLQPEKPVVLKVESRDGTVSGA
Sequence of Cytochrome P450 2C19 (Homo sapiens) (P33261 whole entry, looked up): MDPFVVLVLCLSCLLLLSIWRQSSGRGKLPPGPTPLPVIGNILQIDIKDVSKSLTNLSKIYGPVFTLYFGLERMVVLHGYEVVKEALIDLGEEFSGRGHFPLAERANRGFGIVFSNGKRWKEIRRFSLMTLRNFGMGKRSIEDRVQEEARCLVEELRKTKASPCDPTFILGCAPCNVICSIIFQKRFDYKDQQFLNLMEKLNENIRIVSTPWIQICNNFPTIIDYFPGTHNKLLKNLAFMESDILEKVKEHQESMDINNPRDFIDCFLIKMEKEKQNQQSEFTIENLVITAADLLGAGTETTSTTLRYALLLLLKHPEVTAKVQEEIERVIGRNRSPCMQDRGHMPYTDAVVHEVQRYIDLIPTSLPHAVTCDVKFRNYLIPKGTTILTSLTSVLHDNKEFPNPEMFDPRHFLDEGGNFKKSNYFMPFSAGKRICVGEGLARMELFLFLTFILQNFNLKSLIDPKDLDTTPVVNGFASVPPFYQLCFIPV
Sequence of Cytochrome P450 2C9 (Homo sapiens) (P11712 whole entry, looked up): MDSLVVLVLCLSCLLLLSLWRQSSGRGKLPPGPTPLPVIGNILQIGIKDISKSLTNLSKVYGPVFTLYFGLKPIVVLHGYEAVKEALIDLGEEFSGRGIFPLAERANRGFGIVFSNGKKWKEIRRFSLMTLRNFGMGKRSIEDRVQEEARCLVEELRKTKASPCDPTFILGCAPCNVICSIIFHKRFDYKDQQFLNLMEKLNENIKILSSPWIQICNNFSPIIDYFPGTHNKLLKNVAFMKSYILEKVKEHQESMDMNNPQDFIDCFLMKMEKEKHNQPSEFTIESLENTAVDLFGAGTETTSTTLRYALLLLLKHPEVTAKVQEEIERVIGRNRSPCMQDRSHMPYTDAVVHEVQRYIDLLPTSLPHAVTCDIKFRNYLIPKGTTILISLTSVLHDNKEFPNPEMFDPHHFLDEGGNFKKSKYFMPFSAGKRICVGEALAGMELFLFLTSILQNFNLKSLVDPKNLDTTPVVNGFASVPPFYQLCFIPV
Sequence of Cytochrome P450 2D6 (Homo sapiens) (P10635 whole entry, looked up): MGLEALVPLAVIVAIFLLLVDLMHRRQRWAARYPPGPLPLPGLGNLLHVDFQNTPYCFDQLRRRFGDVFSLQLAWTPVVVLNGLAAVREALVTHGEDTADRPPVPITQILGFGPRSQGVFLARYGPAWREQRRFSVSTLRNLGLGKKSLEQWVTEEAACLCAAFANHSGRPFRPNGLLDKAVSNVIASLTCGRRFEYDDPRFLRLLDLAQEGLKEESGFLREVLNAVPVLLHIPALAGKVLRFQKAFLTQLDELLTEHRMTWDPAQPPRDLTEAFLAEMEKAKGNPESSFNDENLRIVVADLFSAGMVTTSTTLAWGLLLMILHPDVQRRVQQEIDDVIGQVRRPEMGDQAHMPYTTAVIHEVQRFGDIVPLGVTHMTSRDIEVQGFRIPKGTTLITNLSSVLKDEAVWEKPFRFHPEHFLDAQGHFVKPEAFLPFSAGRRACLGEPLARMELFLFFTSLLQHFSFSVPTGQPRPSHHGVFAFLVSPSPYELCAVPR

Turning to `CC(C)c1c(C(=O)Nc2ccccc2)c(-c2ccccc2)c(-c2ccc(F)cc2)n1CC[C@@H](O)C[C@@H](O)CC(=O)O`, the Z-AUC in test [1] is -0.739 (inactive); in test [1] (setting [21]), -0.99; in [1] (measured here: PEO4 Z-AUC) it was -1.27.
For the molecule `O=c1[nH]c(=O)c2[nH]c(=O)[nH]c2[nH]1`, the results for the activity, negative = inhibition in test [2] (setting [22]) and in [2] (setting [23]) were -3.55% (inactive) and 2.26% (inactive), respectively. The Potency entry in [3], in test [4], in test [5], in test [6], in test [7] and in [8] was “inactive” each time. The Potency entry in [9] is “inactive”.
In the case of `CCN(CC)CCNC(C(=O)OCCC(C)C)c1ccccc1` (configuration not stated), the activity, negative = inhibition is 6.18% (inactive) in test [2] (setting [22]) and 14.1% (inactive) in [2] (setting [23]). The Potency result in test [3] is “inactive”. In addition, the Potency in [4] was 12.6 µM (active).
`CN(N=O)C(=O)N[C@@H]1[C@@H](O)[C@H](O)[C@@H](CO)O[C@@H]1O`: the Z-AUC in test [1] was 1.08 (inactive); in test [1] (setting [21]), 0.655; in test [1] (measured here: PEO4 Z-AUC), 0.737.
With `CN1CCCCC1CCN1c2ccccc2Sc2ccc(S(C)=O)cc21` (configuration not stated), the activity, negative = inhibition in test [2] (setting [22]) is -4.2% (inactive); in [2] (setting [23]), 5.63% (inactive). Besides, the Potency entry in test [3] is “inactive”. Further, in test [4], the Potency is 10 µM (active).
As for `CC(=O)O[C@@]12CO[C@@H]1C[C@H](O)[C@@]1(C)C(=O)[C@H](O)C3=C(C)[C@@H](OC(=O)[C@H](O)[C@@H](NC(=O)OC(C)(C)C)c4ccccc4)C[C@@](O)([C@@H](OC(=O)c4ccccc4)[C@H]21)C3(C)C`, the Potency in test [1] was 0.0087 µM (active). Moreover, the values for the Z-AUC in [1] (setting [21]) and in [1] (measured here: PEO4 Z-AUC) were -2.65 and -3.1, respectively.
On to `O=C(O)c1ccccc1O`, for which the outcome in test [10], in [11], in test [12], in test [13], in [14] and in test [15] was inactive. For the same molecule, the call in [17], in test [18], in [19] and in test [20] was inactive. Besides, the max response in [16] is -0.219% (inactive). Moreover, the activity, negative = inhibition was 0.135% (inactive) in test [2] (setting [22]) and 11.3% (inactive) in test [2] (setting [23]). In addition, the Potency result in test [3], in test [4], in [5], in test [6], in test [7] and in test [8] was “inactive” throughout. Besides, the Potency result in test [9] is “inactive”.
Regarding `N[C@@H](CSCCCO)C(=O)O`, the values for the activity, negative = inhibition in test [2] (setting [22]) and in test [2] (setting [23]) were -6.32% (inactive) and -2.52% (inactive), respectively. Also, the Potency result in [3], in test [4], in test [5], in test [6], in [7] and in [8] was “inactive” each time. The Potency result in test [9] is “inactive”.
With `COc1ccc2[nH]c(S(=O)Cc3ncc(C)c(OC)c3C)nc2n1` (configuration not stated), the Z-AUC is -1.06 (inactive) in test [1], -0.26 in [1] (setting [21]) and 0.544 in test [1] (measured here: PEO4 Z-AUC). In addition, the Potency in test [2] (parasite line B) was 10 µM (active); in test [3], 10 µM (active); in [4], 11.2 µM (active); in test [6] it was 8.91 µM (active).
On to `OC[C@H]1O[C@@H](O[C@@H]2[C@@H](CO)O[C@](O)(CO)[C@H]2O)[C@H](O)[C@@H](O)[C@H]1O`, for which the Z-AUC is -0.433 (inactive) in test [1], -0.31 in [1] (setting [21]) and -0.255 in test [1] (measured here: PEO4 Z-AUC).
For `CC(=O)c1ccc2c(c1)N(CCCN(C)C)c1ccccc1S2`, the activity, negative = inhibition is 7.32% (inactive) in test [2] (at 12.8 µM (top of the series), parasite line A) and -24.3% (inactive) in test [2] (at 12.8 µM (top of the series), parasite line B). Besides, the Potency entry in test [3], in test [4], in test [5], in [6], in test [7] and in test [8] was “inactive” each time. In addition, the Potency entry in test [9] was “inactive”.
As to `NC(=O)c1ncn([C@@H]2O[C@H](CO)[C@@H](O)[C@H]2O)c1N`, the Z-AUC in test [1] was -0.269 (inactive); in [1] (setting [21]), -0.745; in test [1] (measured here: PEO4 Z-AUC), -0.555.
With `CC12CCC(CC1)C(C)(C)O2`, the result in test [10], in test [11], in test [12], in test [13], in [14] and in test [15] was inactive. Also, the outcome in [17], in test [18], in [19] and in test [20] was inactive. Moreover, in [16], the max response is -1.5% (inactive). The activity, negative = inhibition in [2] (setting [22]) was 9.21% (inactive); in [2] (setting [23]), -14.4% (inactive). Also, the Potency result in [3], in [4], in [5], in test [6], in test [7] and in test [8] was “inactive” throughout. In addition, the Potency result in test [9] is “inactive”.
